Type in all cases: functional
Experiment [1] relates to Plasmodium falciparum. Description: GSK_TCMDC: Inhibition of Plasmodium falciparum 3D7 in whole red blood cells, using parasite LDH activity as an index of growth. Test compounds present at 2uM.
Experiment [2] has as its system Plasmodium falciparum. Description: GSK_TCMDC: Inhibition of Plasmodium falciparum Dd2 in whole red blood cells, using parasite LDH activity as an index of growth. Test compounds present at 2uM.
Another experiment has as its system HepG2. The experiment in a line: GSK_TCMDC: Percent inhibition of human HepG2 cell line. Test compounds present at 10uM.

In ChEMBL document CHEMBL1157539, “Thousands of chemical starting points for antimalarial lead identification” (Nature, 2010) one finds Inhibition data, which are given here for 57 molecules.

As usually defined, the Inhibition is the share of the control response that was lost under treatment. Higher therefore signals a response far below the control. For `O=C(NCCN1CCCC1)c1cccc(-c2ccc(-c3nc4ccccc4[nH]3)s2)c1`, the values for the Inhibition in the experiment with Plasmodium falciparum [1], in the experiment with Plasmodium falciparum [2] and in the experiment on HepG2 were 96%, 13% and 27%, respectively.
The matching figures for `CN(c1ccccc1)S(=O)(=O)c1cccc(NC(=O)c2ccc(-n3ccnc3)c([N+](=O)[O-])c2)c1`: 83%, 0% and 19%.
`O=C(NCc1ccc(C(=O)NC2CCCCC2)cc1)c1ccc(O)c(-c2ccc(Cl)c(Cl)c2)c1`: the results for the Inhibition with Plasmodium falciparum [1], in the experiment on Plasmodium falciparum [2] and in the experiment with HepG2 were 93%, 0% and 5%, respectively.
In the case of `CCOc1ccc2[nH]c(C)cc(=NN=Cc3ccccc3Cl)c2c1`, the values for the Inhibition in the experiment on Plasmodium falciparum [1], in the experiment with Plasmodium falciparum [2] and in the experiment on HepG2 were 100%, 100% and 11%, respectively.
Regarding `CN(C)Cc1ccc(-c2cccc(Nc3nccc(NCC(O)c4ccccc4)n3)c2)cc1` (stereo unspecified), the Inhibition came out at 100% with Plasmodium falciparum [1], 100% in the experiment with Plasmodium falciparum [2] and 74% in the experiment on HepG2.
Regarding `CCCCCCCc1c(C)nc2ccccc2c1O`, the Inhibition stood at 98% in the experiment with Plasmodium falciparum [1], 96% in the experiment with Plasmodium falciparum [2] and 0% with HepG2.
The matching figures for `O=C(CCc1ccccc1)NC(c1ccc(Cl)cc1)c1ccc2cccnc2c1O` (stereo unspecified): 95%, 49% and 59%.
As to `O=C(/C=C/c1cccc(Cl)c1)NCCCCCN1CCC(c2c[nH]c3ccccc23)CC1`, the figures for the Inhibition with Plasmodium falciparum [1], in the experiment with Plasmodium falciparum [2] and with HepG2 were 89%, 17% and 46%, respectively.
As to `Cc1cc(NC(=O)Nc2ccc(I)c(OCCN(C)C)c2)ccc1Br.Cl`, the Inhibition with Plasmodium falciparum [1] is 100%; with Plasmodium falciparum [2], 42%; with HepG2 it was 18%.
The matching figures for `c1ccc(-c2nc(Nc3nc4ccccc4[nH]3)[nH]c2-c2ccccc2)cc1`: 96%, 61% and 14%.
The matching figures for `O=S(=O)(c1ccc(NC(S)=NN=Cc2ccccn2)cc1)N1CCCCC1`: 98%, 56% and 43%.
Consider `Clc1ccccc1CCNCC1CCN(CC2CCCCC2)CC1.O=C(O)C(F)(F)F`, for which the Inhibition in the experiment with Plasmodium falciparum [1] is on record as 97%; in the experiment with Plasmodium falciparum [2], 38%; in the experiment with HepG2 it was 45%.
On to `CS(=O)(=O)CCNCc1cc(-c2cc3ncnc(Nc4ccc(OCc5cccc(F)c5)c(Cl)c4)c3s2)cs1`, for which the Inhibition with Plasmodium falciparum [1] is reported as 99%; in the experiment with Plasmodium falciparum [2] it was 48%; in the experiment with HepG2 it was 8%.
Regarding `COc1cc2nc(NCCc3ccccc3)nc(NC(C)c3ccccc3)c2cc1OC` (stereo unspecified), the Inhibition with Plasmodium falciparum [1] is 99%; in the experiment with Plasmodium falciparum [2], 100%; with HepG2 it was 9%.
The like results for `CCCCNC(=O)C(C)NC(=O)c1ccc(O)c(-c2ccc(Cl)c(Cl)c2)c1` (stereo unspecified) were, in that order, 98%, 8% and 0%.
The matching figures for `CCn1c(-c2nonc2N)nc2c(-c3cccc(NC(=O)Nc4ccc(C(F)(F)F)cc4)c3)ncc(OCCCN)c21.O=C(O)C(F)(F)F`: 94%, 63% and 36%.
With `O=C(/C=C/c1ccc(Cl)c(Cl)c1)NCCCCCN1CCC(c2c[nH]c3c(-c4ccccc4)cccc23)CC1`, the Inhibition in the experiment on Plasmodium falciparum [1] was found to be 99%; in the experiment on Plasmodium falciparum [2], 40%; with HepG2 it was 74%.
In the case of `Nc1nc(N)c2c(Cc3ccc(Br)cc3)cccc2n1`, the Inhibition in the experiment on Plasmodium falciparum [1] is 99%; in the experiment on Plasmodium falciparum [2] it was 20%; in the experiment on HepG2, 28%.
The like results for `C=Cc1ccc(-c2c(C)[nH]c(C)c(Br)c2=O)cc1` were, in that order, 98%, 96% and 0%.
On to `O=C(Nc1ccc(F)cc1)N1CCCN(c2ccnc3cc(Cl)ccc23)CC1.O=C(O)C(F)(F)F`, for which the values for the Inhibition with Plasmodium falciparum [1], in the experiment with Plasmodium falciparum [2] and in the experiment with HepG2 were 97%, 16% and 7%, respectively.
As to `Nc1nc(N)c2c(ccc3c2ccn3CCCCO)n1`, the Inhibition turned out to be 93% in the experiment with Plasmodium falciparum [1], 49% with Plasmodium falciparum [2] and 61% with HepG2.
Consider `O=c1cc(NCCCNCc2cc(Br)ccc2F)[nH]c2ccccc12`, for which the Inhibition with Plasmodium falciparum [1] is recorded as 95%; with Plasmodium falciparum [2], 14%; in the experiment with HepG2 it was 0%.
Turning to `CC[C@H](NC(=O)c1ccc(NC(=O)OC(C)(C)C)cc1)C(=O)N[C@@H](CO)C(=O)NCCCCc1ccccc1`, the Inhibition is 98% with Plasmodium falciparum [1], 94% in the experiment on Plasmodium falciparum [2] and 0% with HepG2.
The like results for `Cc1cc(O)c(CN(C)Cc2ccc3c(c2)OCCO3)cc1C(C)C` were, in that order, 98%, 47% and 10%.
The like results for `CCCCOc1ccc(C(=O)C(CCC(CNC(C)(C)C)C(=O)c2ccc(OCCCC)cc2)CNC(C)(C)C)cc1.Cl` (stereo unspecified) were, in that order, 94%, 92% and 100%.
For `Cc1ccc2nc(C)cc(Nc3ccccc3O)c2c1.Cl`, the Inhibition in the experiment on Plasmodium falciparum [1] worked out at 96%; in the experiment on Plasmodium falciparum [2] it was 6%; in the experiment with HepG2 it was 0%.
Take `O=C(Nc1ccccc1)OCCOc1ccc(CC2SC(=O)NC2=O)cc1` (stereo unspecified): the values for the Inhibition in the experiment with Plasmodium falciparum [1], in the experiment on Plasmodium falciparum [2] and in the experiment with HepG2 were 100%, 0% and 1%, respectively.
For `CCc1c(CCNCCCCCCNCCc2ccc(OC)c(OC)c2C)ccc(OC)c1OC.Cl`, the Inhibition with Plasmodium falciparum [1] came to 98%; in the experiment on Plasmodium falciparum [2], 1%; in the experiment on HepG2, 16%.
The matching figures for `COc1ccc(C(=O)Nc2nonc2-c2ccc(OC)c(OC)c2)cc1Cl`: 97%, 97% and 6%.
On to `Cn1nc(-c2ccc(CN[C@@H]3CCc4ccc(O)cc43)cc2)c2cnc(NCCCN3CCCC3)nc21`, for which the figures for the Inhibition in the experiment on Plasmodium falciparum [1], in the experiment on Plasmodium falciparum [2] and in the experiment with HepG2 were 100%, 61% and 8%, respectively.
The like results for `COc1ccc(-c2ccc(S(=O)(=O)Nc3cc4c(cc3OC(C)C)CCN(C)CC4)cc2)cc1.Cl` were, in that order, 98%, 2% and 16%.
The like results for `CCN(CC)CCCC(C)Nc1c(-c2ccc(OC)cc2)cnc2ccccc12` (stereo unspecified) were, in that order, 93%, 38% and 3%.
The like results for `Cc1[nH]c(C)c(-c2ccc(-c3cccc(C(F)(F)F)c3)nc2)c(=O)c1Br` were, in that order, 97%, 96% and 28%.
Consider `O=C(/C=C/c1ccc(Cl)c(Cl)c1)NCCCCCN1CCN(C(=O)Nc2ccc(OC(F)F)cc2)CC1`, for which the values for the Inhibition with Plasmodium falciparum [1], in the experiment on Plasmodium falciparum [2] and with HepG2 were 99%, 0% and 20%, respectively.
The matching figures for `OC(c1ccc(Cl)cc1)(c1ccc(Cl)cc1)C(c1ccc(Cl)cc1)n1ccnc1` (stereo unspecified): 100%, 100% and 15%.
Consider `CCCCOc1cc2c(cc1OCC)C(C=Cc1ccc(Cl)cc1Cl)=NCC2.Cl`, for which the Inhibition is 97% in the experiment on Plasmodium falciparum [1], 95% with Plasmodium falciparum [2] and 0% in the experiment with HepG2.
In the case of `Cc1cc(F)ccc1-c1nc(NCCCN2CCCC2=O)nc2c1ccc(=O)n2-c1c(F)cccc1F`, the Inhibition in the experiment on Plasmodium falciparum [1] was found to be 88%; with Plasmodium falciparum [2] it was 80%; in the experiment with HepG2, 0%.
The matching figures for `CCN(CC)CCN(CCN(CC)CC)c1ccc(-c2nc3cc(Cl)c(Cl)cc3[nH]2)cc1`: 100%, 97% and 9%.
Consider `Cc1[nH]c(C)c(-c2ccc(-c3cc(C(F)(F)F)cc(C(F)(F)F)c3)nc2)c(=O)c1Br`, for which the Inhibition in the experiment on Plasmodium falciparum [1] was found to be 98%; in the experiment on Plasmodium falciparum [2], 96%; with HepG2, 18%.
Consider `CC(C)C1=C[C@H]2C[C@]3(C4OCCO4)[C@@H]4CC[C@@H](C)[C@H]4C[C@@]2(C(=O)OCC2COCO2)[C@]13C(=O)OC(c1ccccc1)c1ccccc1` (stereo partly specified), for which the figures for the Inhibition in the experiment with Plasmodium falciparum [1], in the experiment on Plasmodium falciparum [2] and with HepG2 were 92%, 96% and 2%, respectively.
Take `COc1ccc(N2CCN(CCCCNC(=O)c3ccc(NC(=O)c4cc(C(F)(F)F)cc(C(F)(F)F)c4)cc3)CC2)c(OC)c1`: the Inhibition with Plasmodium falciparum [1] is reported as 100%; in the experiment with Plasmodium falciparum [2], 99%; with HepG2, 30%.
Turning to `O=C(c1ccccc1NN=C1C(=O)N(c2ccccc2)N=C1c1ccccc1)N1CCOCC1`, the Inhibition is reported as 97% with Plasmodium falciparum [1], 2% in the experiment on Plasmodium falciparum [2] and 0% in the experiment on HepG2.
With `Br.N=C1c2ccccc2CN1CC(=O)c1ccc(Cl)c(Cl)c1`, the Inhibition with Plasmodium falciparum [1] is given as 98%; with Plasmodium falciparum [2] it was 16%; in the experiment on HepG2, 1%.
The like results for `Cl.O=C(CCCC(=O)Nc1ccc(C2=NCCN2)cc1)Nc1ccc(C2=NCCN2)cc1` were, in that order, 91%, 81% and 3%.
The matching figures for `Cn1cc(CCNc2ccnc(N3CCC(c4ncc[nH]4)CC3)n2)c2ccccc21`: 92%, 5% and 12%.
As for `Cl.O=c1cc(NCCCNCc2ccc(C(F)(F)F)s2)[nH]c2ccccc12`, the Inhibition was 99% with Plasmodium falciparum [1], 68% in the experiment on Plasmodium falciparum [2] and 0% in the experiment with HepG2.
As to `COc1ccc2nccc([C@@H](O)CN3CCC(NCCOc4ccncc4)CC3)c2c1.O=C(O)C(=O)O`, the Inhibition is given as 100% in the experiment with Plasmodium falciparum [1], 0% with Plasmodium falciparum [2] and 11% in the experiment on HepG2.
For the molecule `COc1ccc2c(c1)c(C1CCN(CCCCNC(=O)c3ccc(-c4ccc(C(F)(F)F)cc4)cc3)CC1)cn2C(C)C`, the figures for the Inhibition with Plasmodium falciparum [1], with Plasmodium falciparum [2] and in the experiment on HepG2 were 99%, 21% and 26%, respectively.
The like results for `CCCN(CCC)CCCNc1ccc(C(=O)Nc2ccc(C)c(F)c2)cc1[N+](=O)[O-]` were, in that order, 100%, 94% and 33%.
The matching figures for `COc1ccc(CNCc2cccc(-c3cccc(-c4nc5cc(F)ccc5[nH]4)c3)c2)cc1.O=C(O)C(F)(F)F`: 100%, 55% and 18%.
The like results for `CC1CCc2sc(-c3nnc(SC(C)C(=O)NC4CC4)o3)cc2C1` (stereo unspecified) were, in that order, 83%, 69% and 5%.
For `CCCC(C)NC(=O)C(N)Cc1cccc(I)c1.O=C(O)C(F)(F)F` (stereo unspecified), the Inhibition is 95% in the experiment with Plasmodium falciparum [1], 65% in the experiment on Plasmodium falciparum [2] and 11% with HepG2.
With `O=C(NC1CC1)c1cnc(N2CCN(Cc3c(F)cccc3Cl)CC2)c(Cl)c1.O=C(O)C(F)(F)F`, the Inhibition in the experiment on Plasmodium falciparum [1] was 93%; in the experiment on Plasmodium falciparum [2], 93%; with HepG2 it was 0%.
Turning to `O=C(/C=C/c1ccccc1Cl)Nc1ccc(Br)c(OCCN2CCN(CCN3CCOCC3)CC2)c1.O=C(O)C(=O)O`, the values for the Inhibition with Plasmodium falciparum [1], with Plasmodium falciparum [2] and in the experiment on HepG2 were 98%, 91% and 22%, respectively.
On to `Cc1nc(-c2cccc(Nc3nccc(NCC(O)c4ccccc4C(F)(F)F)n3)c2)cs1` (stereo unspecified), for which the Inhibition in the experiment on Plasmodium falciparum [1] is 97%; with Plasmodium falciparum [2], 50%; in the experiment on HepG2 it was 48%.
With `CC(=O)Nc1ccc(C(=O)Nc2cccc(-c3ccc(-c4nc5cccc(C)c5[nH]4)cc3)c2)cn1`, the Inhibition in the experiment on Plasmodium falciparum [1] is recorded as 100%; in the experiment on Plasmodium falciparum [2] it was 94%; in the experiment on HepG2, 25%.
For the molecule `CCCNCc1ccc(-c2ccc(CN(CCOC)C(=O)c3cscn3)cc2)nc1.O=C(O)C(F)(F)F`, the results for the Inhibition in the experiment with Plasmodium falciparum [1], with Plasmodium falciparum [2] and in the experiment with HepG2 were 99%, 16% and 13%, respectively.
